High-throughput results deposited in PubChem BioAssay by SRMLSC.
An excerpt weighted towards active compounds, which were near 6.8% of everything screened.
NADH coupling – inhibitors of enzymes used to reach an NAD/NADH endpoint; coupled PK/LDH NADH assays, four targets; IC50, µM (series often up to 10 µM), inactives show at the highest dose inhibition; actives 0.02% (n = 65,000);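 active = single-dose screening hits from any of four coupled enzyme assays that gave an IC50 when retested across doses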;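 note: the DPM-DC format reads NADH fluorescence rather than 340 nm absorbance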
Spn DPM-DC inh – blocks S. pneumoniae diphosphomevalonate decarboxylase; calls only at 10 µM; AID 556; actives 0.49% (n = 65,000); purified DPM-DC, PK/LDH coupled NADH fluorescence;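 active = the 320 compounds with the highest percent inhibition in the single-dose primary screen, excluding strongly autofluorescent ones, cut at about 32% in these data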;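 note: kinetic rate of NADH fluorescence loss reporting ADP formed by the decarboxylase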
A340 absorber – compound absorbs light at 340 nm; compound absorbance at 340 nm, fold over control; fold change at 10 µM; 65,000 tested, under 10 active;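 active = at 10 µM dose, initial 340 nm absorbance at least 2 fold that of control wells; inactive = change under 2 fold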;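 note: initial absorbance extrapolated from kinetic A340 decline of NADH oxidation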
Spn PMK inh – inhibitors of Streptococcus pneumoniae phosphomevalonate kinase | purified PMK, PK/LDH-coupled NADH absorbance 340 nm | actives 0.49% (n = 65,000) | inhibition, % at 10 µM;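 active = top-ranked compounds by inhibition in the single 10 µM screen, taking a fixed number of the strongest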;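 note: 0% = full reaction with DMSO carrier and 100% = background rate without enzyme reaction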
Fluor 339 460 – intrinsic fluorescence of library compounds, ex339/em460 – biochemical, MLSMR library, data from DPM-DC assay, artefact control, profiling panel; compound autofluorescence, ex339/em460 nm, NADH buffer; hits give high values; 1 = no-compound wells, NADH background; fluorescence fold increase at 10 µM; actives 5.5% (n = 65,000);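 active = at 10 µM, mean starting fluorescence two-fold or more over control wells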;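 note: signal is the first read of a kinetic run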
Spn MK inh – S. pneumoniae mevalonate kinase inhibition; purified MK, PK/LDH-coupled NADH absorbance 340 nm; inhibition, % at 10 µM; actives 0.48% (n = 65,000);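 active = ranked among the strongest by inhibition in the single 10 µM screen, a fixed top-ranked set picked for dose follow-up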
Numbers without * were called inactive; i = inactive; nt = no result given; + = active, no number.

SMILES | NADH coupling | Spn DPM-DC inh | A340 absorber | Spn PMK inh | Fluor 339 460 | Spn MK inh
CN(Cc1ccccc1)S(=O)(=O)c1ccc(C(=O)Nc2nnc(C3CC3)o2)cc1 | 4% | i | 1 | 10 | 1.1 | 3
Cc1ccc2nc3c(cc(C(=O)NCc4ccccc4)c(=N)n3CCCn3ccnc3)c(=O)n2c1 | 3% | nt | 1.1 | 6 | 3.8* | 0
CCC1Cc2c(nc3c4c(nc(N5CCOCC5)c(C#N)c24)NC(C)=N3)O1 (stereo not given) | 3% | nt | 0.99 | 4 | 3.3* | 3
CCOc1ccc2[nH]c(C)cc(=O)c2c1 | 6% | nt | 1 | 8 | 1.6 | 7
COC(=O)CSc1nnc2c3c4c(sc3nc(-n3nc(C)cc3C)n12)COC(C)(C)C4 | 7% | i | 1.1 | 0 | 2.7* | 12
O=C(c1ccc(CS(=O)(=O)Cc2ccc(Cl)cc2)o1)N1CCCC1 | 9% | i | 0.99 | 26* | 1 | 2
COc1ccc(-c2cn3c(C)c(C(=O)N4CCN(c5ccc(OC)cc5)CC4)sc3n2)cc1 | 6% | i | 1 | 15 | 1.1 | 2
O=C(O)c1ccc(S(=O)(=O)NC2CCCc3ccccc32)cc1 (stereo not given) | 6% | i | 1 | 17 | 1.1 | 0
O=C(CSc1nc2ccccc2[nH]1)N1CCN(c2ccc(F)cc2)CC1 | 5% | i | 1 | 5 | 1.1 | 11
COc1ccc2[nH]c(=O)c(CN(C(=O)C3CCCO3)c3ccc(C)cc3)cc2c1 (stereo not given) | 17% | i | 1.1 | 15 | 2.9* | 11
Cc1c2c(n3c(nc4ccccc43)c1C#N)N(Cc1ccccn1)CC2 | 10% | nt | 0.98 | 19 | 4.9* | 0
Cc1cc(C)n(CCCNCC(O)c2ccccc2)n1 (stereo not given) | 18% | i | 1.1 | 0 | 1.1 | 53*
CN(CC1CCCO1)S(=O)(=O)c1ccc(C(=O)Nc2nc3cc4c(cc3s2)OCO4)cc1 (stereo not given) | 6% | i | 1.1 | 13 | 1.5 | 6
CC1(C)CC(=O)C2=C(C1)N(CCN1CCOCC1)C1=C(C(=O)CC(C)(C)C1)C2c1cccc(Cl)c1 | 0% | nt | 0.99 | 0 | 4.3* | nt
Cc1ccc2nc3ccc(N4CCCC4)nn3c(=O)c2c1 | 5% | i | 1.1 | 16 | 1.6 | 0
COc1ccc(-c2coc3cc(O)ccc3c2=O)cc1OC | 16% | + | 1.1 | 17 | 3.6* | 0
COc1ccc2[nH]c(=O)c(CN(C(=O)c3ccccn3)c3ccccc3)cc2c1 | 12% | nt | 1.1 | 10 | 3.4* | 13
COc1ccc2[nH]c(=O)c(-c3noc(-c4ccccc4)n3)cc2c1 | 4% | nt | 1 | 0 | 3.6* | 7
CCOC(=O)CC(=O)CSc1nc2c(c(C)c1C#N)CCC2 | 9% | i | 1 | 16 | 2.7* | 0
CC(=O)N(Cc1cc2cc(C)c(C)cc2n2nnnc12)CC1COCCO1 (stereo not given) | 6% | i | 1 | 18 | 1.1 | 0
CCOC(=O)C1CCN(Cc2ccc(OC)cc2OC)CC1 | 18% | i | 1.1 | 0 | 1.1 | 51*
CCOC(=O)C1=C(CSc2nc(C)ccc2C#N)OC(N)=C(C#N)C1c1cccc(OC)c1OC (stereo not given) | 8% | i | 1 | 14 | 1.4 | 9
O=c1oc2ccccc2cc1-c1nnc(-c2cccc(Br)c2)o1 | 2% | nt | 1.1 | 0 | 3.9* | 4
COc1cc(NC(=O)c2cc3ccccc3o2)c(OC)cc1Br | 10% | i | 1.1 | 5 | 1.8 | 0
CC(C)N(C)C1CCN(C(=O)Nc2ccc(Cl)c(Cl)c2)CC1 | 3% | i | 0.99 | 9 | 1.1 | 0
SMILES | NADH coupling | Spn DPM-DC inh | A340 absorber | Spn PMK inh | Fluor 339 460 | Spn MK inh
COC(=O)C1=CN(C)C=C(C(=O)OC)C1c1ccc(O)c(OC)c1 | 8% | i | 1 | 2 | 1.4 | 6
CSc1nnc(NC(=O)C2CCCCC2)s1 | 8% | i | 1 | nt | 1.1 | 3
O=C(CN1C(=O)NC2NC(=O)NC21)NC1CCCCC1 (stereo not given) | 9% | i | 0.97 | 21 | 1.1 | 6
CCOc1ccc2nc(C(C)O)[nH]c2c1 (stereo not given) | 15% | i | 1.1 | 16 | 1.1 | 7
COc1ccc(OC)c2c1CC(C)(C)NC2=O | 2% | nt | 1.1 | 0 | 2.1* | 3
CCN(CC)C(=O)CSc1nc(C)cc(-c2cccs2)c1C#N | 10% | i | 1.1 | 8 | 1.1 | 11
